# Measurements reported in PubChem BioAssay AID434970 (Sanford-Burnham Center for Chemical Genomics, 2010).
# Out of some 11,000 compounds screened, about 310 (2.8%) were called active. Rule as the data show it: active = activity change below about -85%; inactive = the rest. What follows is part of a selection rich in actives, with near analogues and random picks from the rest.
# Test system: intestinal alkaline phosphatase [Mus musculus]
# Test: activators of mouse IAP, confirmation, biochemical, luminescence, single concentration (AID 434970)
# Details: purified mouse IAP, CDP-Star luminescence, 30 min, at 10 µM; activation factor: measured here: IAP activation factor, stronger effect = higher value; activity change, negative = activation: stronger effect = lower value
SMILES,activation factor,"activity change, negative = activation"
O=C1Nc2ccccc2C(O)(C(=O)NC2CC2)N1c1ccc(Cl)c(Cl)c1 (configuration not stated),0.911,8.85% (inactive)
COc1ccc(COC(=O)Nc2cc3c(C(F)(F)F)nn(C)c3s2)cc1,1.23,-23.1% (inactive)
CCC1CCCCN1CCCNC(=O)c1ccc2c(=O)n(Cc3ccc(OC)cc3)c(=O)[nH]c2c1 (configuration not stated),0.925,7.5% (inactive)
Cc1ccccc1C1C(C#N)=C2N=C(N)c3c(sc4c3CCCCC4)N2C2=C1C(=O)CCC2 (configuration not stated),0.831,16.9% (inactive)
COc1ccccc1C(=O)Nc1cccc(SC)c1,1.12,-11.6% (inactive)
CCOC(=O)CNC(=O)Nc1cccc(Cl)c1C,1.04,-4.45% (inactive)
CCOc1ccccc1N(CC(=O)Nc1ccc(C)cc1)S(C)(=O)=O,0.98,2.05% (inactive)
Cc1ccc(NC(=O)CNc2ccc(OC(C)C)cc2)cc1,0.9,10% (inactive)
COc1cc(NC(=S)NCCC(c2ccccc2)c2ccccc2)cc(OC)c1,3.28,-228% (active)
COc1ccc(-c2nnn(CC(=O)NC3CCCc4ccccc43)n2)cc1OC (configuration not stated),1.06,-5.8% (inactive)
O=C(NCc1cccc2ccccc12)Nc1ccccc1,1.74,-74.1% (inactive)
CNC(=O)/C(C#N)=C/c1ccc(-c2ccc(OC)cc2[N+](=O)[O-])o1,0.891,10.9% (inactive)
COc1ccc(OC)c(NC(=O)C(=O)/C=C(\O)c2cc(OC)ccc2OC)c1,0.905,9.55% (inactive)
CN1CC2([N+](=O)[O-])CC=C(Oc3ccccc3)C([N+](=O)[O-])(C1)C2 (configuration not stated),0.919,8.05% (inactive)
COc1ccc(Nc2nc(N)nc(CSc3nccc(C)n3)n2)cc1,1.04,-3.9% (inactive)
S=C(NCCC(c1ccccc1)c1ccccc1)Nc1ccccc1Cl,1.84,-84.1% (inactive)
O=C(NCc1ccc2c(c1)OCO2)c1cccnc1,1.13,-13% (inactive)
Cc1ccc(C)c(N2CCN(C(=O)CCc3nc(-c4ccc(Br)cc4)no3)CC2)c1,1.04,-4.15% (inactive)
O=C1CN=C(Nc2ccccc2Cl)N1Cc1ccc2c(c1)OCO2,1.07,-7.1% (inactive)
COC(=O)[C@@]1(C)[C@H]2C(=O)N(Cc3ccccc3)C(=O)[C@H]2[C@H]2CN=C(SC)N21,1.09,-9.05% (inactive)
O=C(Nc1ccc(F)c(Cl)c1)Nc1csc2ccccc12,2.15,-115% (active)
Cc1ccc(-c2nnn(CC(=O)NC3CCN(Cc4ccccc4)CC3)n2)cc1,1.04,-4.25% (inactive)
OC[C@@H]1[C@@H](c2ccc(F)cc2)C(c2cccc(Cl)c2)=NN1c1ccccc1,1.96,-96.2% (inactive)
S=C(NCc1ccccc1)NC1CCCc2ccccc21 (configuration not stated),1.87,-86.8% (inactive)
NC1=NC2(CCCCC2)N(c2ccc(F)cc2)C(N)=N1,0.95,4.95% (inactive)
COc1ccccc1C(=O)NCCN1CCN(C(=O)c2ccccc2OC)CC1,1.1,-10.1% (inactive)

SMILES,activation factor,"activity change, negative = activation"
COc1cccc(NC(=O)NC2CCCCCCC2)c1,2.67,-167% (active)
CCN(CC)c1ccc(S(=O)(=O)N2CCOCC2)cc1NC(=O)Nc1ccccc1,2.53,-153% (active)
CC1(C)Cc2c(sc3c2C2=NCCN2C=N3)CO1,0.94,5.95% (inactive)
COc1cc(NC(=O)c2ccccc2)cc(OC)c1,0.99,0.95% (inactive)
COc1ccc2cc(C[C@@H]3CC[C@@H](CNC(N)=O)O3)ccc2c1,0.994,0.55% (inactive)
COc1ccc(OC)c(S(=O)(=O)n2nc(C)cc2C)c1,1.08,-7.9% (inactive)
O=C(O)CCN(CCC(=O)O)c1ccccc1,1.02,-1.9% (inactive)
O=C(Cc1ccccc1)NC(NC(=S)Nc1cc(Cl)ccc1Cl)C(Cl)(Cl)Cl (configuration not stated),0.912,8.8% (inactive)
O=C(Nc1ccc(OC(F)F)cc1)Nc1cccc(C(F)(F)F)c1,1.99,-99.2% (active)
CCOC(=O)C1C(C(=O)OC)=C(C2=CCCCC2)c2ccccc2N1S(=O)(=O)C(F)(F)F (configuration not stated),0.97,3% (inactive)
COc1cccc(C(=O)NC2CC3CCCC(C2)N3CC(=O)Nc2ccc(N(C)C)cc2)c1 (configuration not stated),0.99,1% (inactive)
CCOC(=O)C1=CNS(=O)(=O)NC1c1ccc(C)cc1 (configuration not stated),0.96,4.05% (inactive)
COC(=O)c1ccc(CC(=O)c2c(C)cc(O)cc2O)o1,0.877,12.3% (inactive)
C#CCOCCOCCOCCNc1nc(N2CCN(C(=O)CCCCCCCCCCNC(=O)[C@H]([C@@H](C)CC)n3cc(CCCCN=C(N)N)nn3)CC2)nc(N2CCN(C(=O)CCCCCCCCCCNC(=O)[C@H]([C@@H](C)CC)n3cc(CCCCN=C(N)N)nn3)CC2)n1,22.7,-2170% (active)
COc1ccc(C(c2nnnn2CS(=O)(=O)c2ccc(C)cc2)N2CCN(c3ncccn3)CC2)cc1 (configuration not stated),0.922,7.75% (inactive)
O=C(c1ccc(F)cc1)N1CCN(Cc2ccccc2Br)CC1,0.984,1.55% (inactive)
CCC(C)OC(=O)c1cc(C)nc2c(Br)cc(Br)cc12 (configuration not stated),1.02,-2% (inactive)
CCC(NC(=O)Nc1cc(OC)c(OC)c(OC)c1)(C(F)(F)F)C(F)(F)F,1.8,-80.2% (inactive)
CC(=O)Nc1ccc(S(=O)(=O)Nc2cccc(NC(=O)C(C)(C)C)c2)cc1,1.12,-11.8% (inactive)
O=C(Nc1ccc(Br)cc1)NC1CCCCCCC1,2.74,-174% (active)
FC(F)(F)c1cccc(NC(=S)NCC2COc3ccccc3O2)c1 (configuration not stated),1.43,-42.8% (inactive)
CCn1nccc1C(=O)Nc1ccc(Cl)c(Cl)c1,0.952,4.85% (inactive)
C=CCN(C(=O)CNC(=O)c1ccco1)C(C(=O)NC1CCCCC1)c1ccc(F)cc1 (configuration not stated),1.05,-5.3% (inactive)
CCN(CC)c1ccc(NC(=O)c2cccc(OC)c2)c(C)c1,0.97,3.05% (inactive)
O=C(Nc1ccc(S(=O)(=O)N2CCCCCC2)cc1)C1CCCO1 (configuration not stated),0.946,5.4% (inactive)
COc1ccc(CCNC(=O)c2cc(-c3cc(Cl)cc(Cl)c3)oc2C)cc1,2.07,-107% (active)

SMILES,activation factor,"activity change, negative = activation"
Cc1ccc(CNC(N)=S)cc1,1.06,-6.15% (inactive)
O=C(COc1ccccc1Cl)OCC(=O)N1CCN(S(=O)(=O)c2ccccc2)CC1,0.883,11.7% (inactive)
O=C(Nc1ccc(F)c(Cl)c1)C1CC(=O)n2c(nc3ccccc32)N1 (configuration not stated),2.42,-142% (active)
CSc1nc(Oc2ccc(=O)n(C)n2)nc(N(C)C)n1,1.07,-6.65% (inactive)
Cn1nnnc1SCC(=O)N1CCN(c2ccc(Cl)cc2)CC1,1.06,-5.85% (inactive)
O=C(CSc1nnc(-c2cccs2)n1-c1cccc(Cl)c1)c1cccc2c1OCCO2,0.901,9.9% (inactive)
Fc1ccc2[nH]c3c(NCc4ccccc4)ncnc3c2c1,2.25,-125% (active)
COc1ccc(NC(=O)Nc2ccccc2)cc1S(=O)(=O)N1CCCCC1,2.87,-187% (active)
Cc1cccc(NC(=S)NC2CC3CCCC(C2)N3Cc2cccs2)c1C (configuration not stated),1.15,-14.8% (inactive)
COc1ccc(NC(=O)C(=O)NCCN2CCN(C(=O)C(c3ccccc3)c3ccccc3)CC2)cc1,1.05,-5.05% (inactive)
CCOC(=O)N1CCN(S(=O)(=O)c2ccc3c(c2)SCC(=O)N3)CC1,1.06,-6.25% (inactive)
CCCn1c(Nc2ccccc2C)nc2ccccc21,0.988,1.25% (inactive)
Cc1ccc(-c2nnc(SCC(=O)NNC(=O)COc3cccc4ccccc34)n2C)cc1,1.03,-3.2% (inactive)
C[C@H](CO)N1C[C@H](C)[C@@H](CN(C)S(=O)(=O)c2ccc(F)cc2)Oc2ccc(NC(=O)Nc3ccccc3)cc2C1=O,1.91,-91.2% (inactive)
O=C(Nc1cccc(F)c1)NC1CCCCCCC1,2.42,-142% (active)
CC(C)S(=O)(=O)c1csc(NC(=O)Nc2ccc(Cl)cc2)c1Cl,2.16,-116% (active)
O=C(Nc1ccccc1-c1ccccc1)NC1CC2CCCC(C1)N2Cc1ccc(F)cc1 (configuration not stated),3.7,-270% (active)
COc1ccc(C2=NOC(Cn3nc(-c4ccccc4)cc3C(=O)NCc3cccs3)C2)cc1 (configuration not stated),1.82,-81.5% (inactive)
O=C(Nc1cccc(-c2cccc(Cl)c2)c1)C1CCN(Cc2ccon2)CC1,1.73,-73.1% (active)
O=C(NCc1ccccc1)c1cc2nc(C3CC3)cc(C(F)(F)F)n2n1,0.96,4% (inactive)
COc1ccccc1C(=O)N1CCN=C1c1ccccc1,0.974,2.55% (inactive)
CN(C)S(=O)(=O)Oc1cccc(C(=O)Nc2ccc(Cl)c(Cl)c2)c1,0.948,5.2% (inactive)
Fc1ccc2[nH]c3c(NCCN4CCOCC4)ncnc3c2c1,1.07,-7.05% (inactive)
CCOC(=O)C1C(=O)NC(N2CCCCC2)=NC1C(C)C (configuration not stated),0.936,6.4% (inactive)
